Screening results (PubChem BioAssay)
Pol eta inh – qHTS for Inhibitors of Polymerase Eta; DNA polymerase eta (Homo sapiens), Q9Y253; recombinant Pol eta, fluorescent DNA replication assay; Potency, µM (titrated, usually from 114 µM), actives largely listed as inhibitors; 1.2% of 390,000 active
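Pol eta at 10 nM preincubated with compounds 15 min at room temperature; reaction started with fluorescent substrate (50 nM final) and read kinetically at 0 and 10 min.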
POLK inh – qHTS for Inhibitors of Polymerase Kappa. DNA polymerase kappa (Homo sapiens), Q9UBT6. AID 588579, 2011. 0.53% of 400,000 active. Potency, µM (titrated, usually from 107 µM), hits mostly inhibitors. purified Pol kappa, fluorescent DNA synthesis assay, 10 min
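10 nM Pol kappa preincubated 15 min at room temperature with compounds, then reaction started with substrate at 50 nM final. Fluorescence read kinetically at 0 and 10 min; buffer-only wells served as negative control.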
WRN helicase inh – qHTS for Inhibitors of WRN Helicase; Bifunctional 3'-5' exonuclease/ATP-dependent helicase WRN (Homo sapiens), Q14191; WRN helicase unwinding, fluorescent forked duplex, kinetic; Potency, µM (highest dose often 114 µM), usual class: inhibitors; 0.46% of 360,000 active; AID 651768, 2012; note: nearly all actives have a fitted effect of over 55% in size
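Fluorescence dequenching readout, ex 525 nm/em 598 nm, kinetic mode: forked duplex DNA (100 nM final) with adjacent fluorophore and quencher unwound by WRN (20 nM final) with 2 mM ATP. Compound preincubation 15 min, room temperature.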
FEN1 inh – qHTS Assay for the Inhibitors of Human Flap endonuclease 1 (FEN1); Potency, µM (series often up to 114 µM), hits mostly inhibitors; AID 588795, 2011; 0.35% of 390,000 active; Recombinant FEN1 flap cleavage, fluorescence, 15 min; P39748; note: nearly all actives have a fitted effect of over 65% in size
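Concentration–response screening of FEN1 (10 nM): 15 min compound preincubation at room temperature, reaction started with 50 nM substrate and read at 0 and 15 min. Corrected, normalized data were fitted by a four-parameter Hill equation.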
POLI inh – qHTS for Inhibitors of Polymerase Iota; Pol iota fluorescent replication assay, 10 min; 1% of 390,000 active; AID 588590, 2011; Potency, µM (highest dose often 115 µM), actives largely listed as inhibitors; DNA polymerase iota (Homo sapiens), Q9UNA4
Target sequence (Q9UNA4 whole entry, looked up): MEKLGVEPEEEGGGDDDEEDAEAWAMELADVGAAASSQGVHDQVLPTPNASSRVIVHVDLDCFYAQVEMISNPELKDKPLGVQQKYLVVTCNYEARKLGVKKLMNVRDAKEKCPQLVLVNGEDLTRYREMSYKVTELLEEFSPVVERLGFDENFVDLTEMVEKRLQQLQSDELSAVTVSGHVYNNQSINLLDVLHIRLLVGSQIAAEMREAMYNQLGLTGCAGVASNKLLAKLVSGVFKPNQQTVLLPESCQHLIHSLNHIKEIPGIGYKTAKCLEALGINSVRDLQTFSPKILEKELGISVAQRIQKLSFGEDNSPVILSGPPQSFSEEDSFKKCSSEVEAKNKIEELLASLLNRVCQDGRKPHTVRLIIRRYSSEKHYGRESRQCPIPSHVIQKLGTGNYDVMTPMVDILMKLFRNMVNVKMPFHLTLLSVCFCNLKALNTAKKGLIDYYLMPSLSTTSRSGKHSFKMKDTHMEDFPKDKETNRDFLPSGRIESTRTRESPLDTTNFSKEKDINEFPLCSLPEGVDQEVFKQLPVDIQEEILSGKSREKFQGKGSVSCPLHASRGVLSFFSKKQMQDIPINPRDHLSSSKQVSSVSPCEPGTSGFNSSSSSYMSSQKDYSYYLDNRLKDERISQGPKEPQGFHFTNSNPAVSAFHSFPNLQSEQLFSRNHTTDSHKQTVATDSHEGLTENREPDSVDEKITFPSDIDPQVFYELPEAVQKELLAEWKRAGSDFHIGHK
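Pol iota at 10 nM preincubated 15 min with compounds at room temperature; reaction started with fluorescent substrate, 50 nM final. Fluorescence read kinetically at 0 and 10 min; buffer-only wells as negative control.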
Pol beta inh – qHTS Assay for Inhibitors of DNA Polymerase Beta | P06746 | Pol beta primer extension/strand displacement, fluorescence kinetic | Potency, µM (highest dose often 114 µM), most hits filed as inhibitors | 1.3% of 340,000 active
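Values derive from four-parameter Hill fits of normalized kinetic data: reads at 0 and 10 min following addition of 50 nM substrate to 10 nM Pol beta preincubated 15 min with compound.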
Numbers stand for hits; i = inactive; ? = inconclusive; nt = no result given; [ ] = another dose, or the depositor's remark. Shown are actives, neighbours in structure and some others; about 2.4% of the full set was active somewhere. Calls come from the whole dose curve; as a rule, active = well fitted curve in the direction sought with a large enough effect; inconclusive = small, poorly fitted or top-dose-only effect, or another doubt; inactive = no such curve, though single readings can be large; an effect the other way counts as inactive or inconclusive.

SMILES | Pol eta inh | POLK inh | WRN helicase inh | FEN1 inh | POLI inh | Pol beta inh
Clc1ccccc1OCCSc1nnc(-c2cccs2)o1 | i | i | nt | i | i | i
O=C(N=Nc1c(O)[nH]c2ccccc12)c1ccccc1NS(=O)(=O)c1cccs1 | i | i | i | i | i | i
COc1ccc(-c2cc(C)nc3c(-c4ccc(OC)c(OC)c4)c(C)nn23)cc1 | i | i | nt | i | i | i
Cc1nnc(N/N=C/c2cccc(OCc3ccc(Cl)c(Cl)c3)c2)n1N | ? | i | i | i | 6.3µM | i
CCNC(=O)NC(=O)COc1ccccc1C#N | i | i | i | i | i | i
O=C1c2cccc([N+](=O)[O-])c2C(=O)N1CCO | i | i | i | i | i | i
COc1ccc(OCC(=O)Nc2cccc(-c3nc4ccccc4o3)c2)cc1 | i | i | i | i | ? | ?
COc1ccc(CCNC(=O)c2cccc(-n3cnc4cccnc43)c2C)cc1OC | i | i | nt | i | i | i
Cc1ccc(C(=O)Nc2ccccc2C(=O)NCc2ccco2)cc1S(=O)(=O)N1CCCCC1 | i | i | i | i | i | i
N#Cc1c(-c2ccccc2)cc(-c2ccccc2)nc1SCC(=O)NCC(=O)O | i | i | i | i | i | 50.1µM
S=c1[nH]nc(-c2cc(-c3ccccc3)n[nH]2)n1/N=C/c1ccccc1 | i | i | i | i | i | i
Cc1cc2c(cc1C)N[C@]1(C[C@H]3CCCC(=O)N4CC[C@@H](C1)[C@@H]34)C(=NC1CCCCC1)N2 | nt | i | nt | i | i | nt
COc1ccccc1C1CC(=O)Oc2cc3c(cc21)OCO3 (stereo not given) | nt | 14µM | nt | nt | nt | nt
O=c1c2ccccc2nc(SCc2cc(=O)n3ccsc3n2)n1CCCO | nt | nt | nt | nt | nt | 32µM
CCOC(=O)NNc1ccc2nonc2c1[N+](=O)[O-] | 10µM | ? | 50µM | 40µM | 10µM | 45µM
O=C(O)CCC(=O)OC[C@@H](NC(=O)C(Cl)Cl)C(O)c1ccc([N+](=O)[O-])cc1 (stereo not given in full) | nt | i | nt | nt | nt | nt
O=C(N/N=C/c1cccnc1)c1ccccc1Cl | i | i | i | i | ? | i
CC(=O)Nc1ccc(/C=C2\C=Cc3ccccc32)cc1 | nt | i | nt | i | i | nt
CCOC(=O)C1=C(O)/C(=C/c2cn(CC(=O)NCC3CCCO3)c3ccccc23)SC1=Nc1ccc(C)cc1 (stereo not given) | 14.1µM | i | i | i | ? | nt
COc1cc(-c2noc(-c3ccc(N4CCCCC4)c([N+](=O)[O-])c3)n2)cc(OC)c1OC | i | i | nt | i | i | 44.7µM
CCCCN1C(=O)C(=O)N(CC(=O)Nc2sc(CC)cc2C(=O)OCC)C1=O | i | i | i[11.6 µM] | i | 79.4µM | nt
CCN(CC)c1ccc2cc(-c3nnc(-c4cccc(Cl)c4)o3)c(=O)oc2c1 | i | ? | nt | i | 89.1µM | i
COc1cccc(N2CCN(C(=O)c3ccc4nc[nH]c4c3)CC2)c1 | 89µM | i | i[11.6 µM] | i | ? | i
CC(C)(C)n1ncc2c(=O)n(Cc3ccccc3C(F)(F)F)cnc21 | nt | i | nt | i | i | nt
O=C(COC(=O)c1cc(Cl)cc(Cl)c1)NCc1ccco1 | 56µM | ? | i[11.6 µM] | i | ? | nt
SMILES | Pol eta inh | POLK inh | WRN helicase inh | FEN1 inh | POLI inh | Pol beta inh
CC(=O)C(C(C)=O)C(NC(=O)c1cccnc1)(C(F)(F)F)C(F)(F)F | i | i | 89.1µM | i | i | i
CC(C)(C)C(=O)CSc1n[nH]c(-c2ccccc2)n1 | nt | i | nt | ? | i | nt
O=C(O)c1cccc(N2C(=O)C3C4C=CC(C4=C(c4ccccc4)c4ccccc4)C3C2=O)c1 (stereo not given) | i | i | i | i | i | 50.1µM
CCOP(=O)(OCC)C(C#N)=C1SCN(c2ccccc2)CS1 | 40µM | i | i | i | ? | nt
O=C(O)COc1ccc(/C=C/c2ccc3cccc([N+](=O)[O-])c3n2)cc1 | 20µM | ? | i | i | ? | i
CCN(N=O)c1ccc(/C=C2\C=Cc3ccccc32)cc1 | nt | i | nt | ? | i | nt
O=C(Nc1ccc(Cl)c(Cl)c1)c1ccc(Cl)c(Cl)c1 | i | i | i | i | i | i
COc1ccccc1-c1ccc(/C=C2/C=C(CC(C)C)OC2=O)o1 | i | i | i | i | ? | 25µM
COc1ccc(-c2cc3nc(C)c(CCC(=O)Nc4ccc(F)cc4F)c(C)n3n2)c(OC)c1 | i | i | nt | i | i | i
O=C(CSc1ccccc1)Nc1ccc(-c2nc3ccccc3[nH]2)cc1 | ? | ? | i | i | ? | 7.1µM
COc1ccc2nc3cccc(OC)c3nc2c1 | ? | i | i[11.6 µM] | ? | i | 40µM
Cc1cc(NC(=O)C2C3C=CC(C3)C2C(=O)O)no1 (stereo not given) | i | i | i | i | i | ?
COc1cc(/C=C2/C(=N)N3N=C(C(C)C)SC3=NC2=O)ccc1OS(=O)(=O)c1ccccc1 | ? | i | i | i | ? | i
COc1cc(/C=C(/C#N)c2nc(-c3cc4ccccc4oc3=O)cs2)ccc1O | nt | i | nt | i | i | i
CCN(CC)S(=O)(=O)c1cccc(C(=O)N/N=C/c2c(C)nn(-c3ccccc3)c2Cl)c1 | i | i | i | i | i | 14.1µM
O=C(Nc1cccc(Cl)c1)Nc1nnc(-c2ccncc2)s1 | ? | i | i | i | ? | 40µM
COc1cc(Cl)c(C)cc1NC(=O)CCn1c(=O)c2cccn2c2cccnc21 | 79µM | i | nt | i | i | i
Cc1nnc(NC(=O)CSCc2cc(=O)c3ccc(C)c(C)c3[nH]2)s1 | i | i | nt | i | i | i
O=C(COC(=O)c1ccc(Cl)c(S(=O)(=O)N2CCOCC2)c1)NCc1ccco1 | i | i | i | i | i | nt
COc1cc(C2CC(=O)N3CN(c4ccccc4C)CSC3=C2C#N)cc(OC)c1OC (stereo not given) | nt | nt | nt | nt | nt | i
CCSc1nnc(NC(=O)CSc2nnc(Cc3cccn3C)n2-c2ccc(C)cc2)s1 | i | i | i | i | 50µM | ?
Cc1nc2cc(NC(=O)NCCC3=CCCCC3)ccc2o1 | i | i | i | i | 89µM | i
